According to the supplement of paper PMC9262897, “Low-cost anti-mycobacterial drug discovery using engineered E. coli” (Nature Communications, 2022):
Counter-ions that a name gives are not always drawn. ± gives the standard deviation of the averaged measurements.

Assays:
Assay in all cases: growth (OD600 after 10 h); higher = more growth (less inhibition)
[1] = tested on: E. coli TESEC Alr+ wild-type control; settings: compound 0.1 mM; raw OD600 reference: median of DMSO wells 0.241, cell-free background 0.041
Method: (§1)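 TESEC Mtb Alr E. coli, or the Alr+ wild-type control, in 384-well plates with Prestwick library compounds at 0.1 mM and 1% DMSO, across arabinose induction levels of 1E3 to 1E7 nM. Growth is read as OD600 after 10 h at 37 °C in triplicate biological replicates.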

[2] = tested on: E. coli TESEC Mtb Alr; settings: compound 0.1 mM
Method: as §1

[3] = tested on: E. coli TESEC Mtb Asd; settings: compound 0.1 mM
Method: (§2)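 TESEC E. coli strains in which the native enzyme is deleted and replaced by arabinose-inducible Mtb Asd, DapB, CysH or TrpD, each grown in its selective medium. Strains were screened against the Prestwick library at 0.1 mM and 1% DMSO in 384-well format at low and high arabinose induction. Growth is read as OD600 after 10 h in triplicate.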

[4] = tested on: E. coli TESEC Mtb DapB; settings: compound 0.1 mM
Method: as §2

[5] = tested on: E. coli TESEC Mtb Alr; settings: compound 0.1 mM; remark: listed apart in the source
Method: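 TESEC Mtb Alr E. coli (ΔaraC ΔtolC ΔentC Δalr ΔdadX, arabinose-inducible Mtb Alr) or the Alr+ wild-type control strain, grown in defined M9-fructose medium without D-alanine in 96-well plates with Prestwick library compounds at 0.1 mM and 1% DMSO. Low Alr induction is 0.1 µM arabinose and high induction is 10 mM arabinose.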

[6] = arabinose 1000 nM, raw OD600 reference: median of DMSO wells 0.294, cell-free background 0.041
[7] = arabinose 10000 nM, raw OD600 reference: median of DMSO wells 0.264, cell-free background 0.041
[8] = arabinose 100000 nM, raw OD600 reference: median of DMSO wells 0.201, cell-free background 0.041
[9] = arabinose 1000000 nM, raw OD600 reference: median of DMSO wells 0.193, cell-free background 0.041
[10] = arabinose 10000000 nM, raw OD600 reference: median of DMSO wells 0.146, cell-free background 0.041
[11] = arabinose induction (level): High, raw OD600 reference: median of DMSO wells 0.331, cell-free background 0.041
[12] = arabinose induction (level): Low, raw OD600 reference: median of DMSO wells 0.417, cell-free background 0.041
[13] = arabinose induction (level): High, raw OD600 reference: median of DMSO wells […], cell-free background 0.041
[14] = arabinose induction (level): Low, raw OD600 reference: median of DMSO wells 0.227, cell-free background 0.041
[15] = arabinose 100 nM, raw OD600 reference: median of DMSO wells 0.413, cell-free background 0.052
[16] = arabinose 10000000 nM, raw OD600 reference: median of DMSO wells […], cell-free background 0.052

| Compound | growth [1] | growth [2, 6] | growth [2, 7] | growth [2, 8] | growth [2, 9] | growth [2, 10] | growth [3, 11] | growth [3, 12] | growth [4, 13] | growth [4, 14] | growth [5, 15] | growth [5, 16] |
| --- | --- | --- | --- | --- | --- | --- | --- | --- | --- | --- | --- | --- |
| NCCCCCC(=O)O [Aminocaproic acid] | 0.249 ± 0.0031 | 0.314 ± 0.019 | 0.257 ± 0.016 | 0.1768 ± 0.00047 | 0.172 ± 0.0099 | 0.161 ± 0.0086 | 0.47 ± 0.023 | 0.438 ± 0.028 | 0.206 ± 0.02 | 0.28 ± 0.025 | 0.407 ± 0.017 | 0.354 ± 0.025 |
| Nc1ccc(C(=O)NCC(=O)O)cc1 [Aminohippuric acid] | 0.246 ± 0.011 | 0.297 ± 0.018 | 0.2604 ± 0.0024 | 0.186 ± 0.022 | 0.189 ± 0.006 | 0.138 ± 0.0027 | 0.372 ± 0.047 | 0.464 ± 0.01 | 0.208 ± 0.0093 | 0.234 ± 0.0072 | 0.408 ± 0.015 | 0.3487 ± 0.0013 |
| CCN(CC)CC#CCOC(=O)C(O)(c1ccccc1)C1CCCCC1 (stereo unspecified) [Oxybutynin chloride] | 0.148 ± 0.0035 | 0.13 ± 0.067 | 0.167 ± 0.004 | 0.131 ± 0.072 | 0.0668 ± 0.00052 | 0.117 ± 0.0015 | 0.137 ± 0.017 | 0.191 ± 0.033 | 0.159 ± 0.0078 | 0.172 ± 0.034 | 0.398 ± 0.031 | 0.145 ± 0.025 |
| NC(=O)c1cccnc1 [Nicotinamide] | 0.2773 ± 0.0019 | 0.335 ± 0.0062 | 0.302 ± 0.0031 | 0.263 ± 0.014 | 0.238 ± 0.014 | 0.155 ± 0.0058 | 0.447 ± 0.0077 | 0.45 ± 0.033 | 0.214 ± 0.01 | 0.258 ± 0.043 | 0.43 ± 0.024 | 0.453 ± 0.0089 |
| C=C1c2cccc(O)c2C(O)=C2C(=O)[C@]3(O)C(O)=C(C(N)=O)C(=O)[C@@H](N(C)C)[C@@H]3[C@@H](O)[C@H]12 [Methacycline hydrochloride] | 0.0468 ± 0.0013 | 0.0453 ± 0.00098 | 0.0468 ± 0.0019 | 0.0492 ± 0.0052 | 0.0489 ± 0.0047 | 0.0481 ± 0.0026 | 0.05743 ± 0.00057 | 0.0548 ± 0.0016 | 0.0592 ± 0.0012 | 0.0603 ± 0.0025 | 0.0587 ± 0.0009 | 0.066 ± 0.0023 |
| O=C1CCc2cc(OCCCCc3nnnn3C3CCCCC3)ccc2N1 [Cilostazol] | 0.148 ± 0.028 | 0.194 ± 0.027 | 0.1826 ± 0.00091 | 0.125 ± 0.0036 | 0.0688 ± 0.0017 | 0.123 ± 0.0057 | 0.225 ± 0.051 | 0.285 ± 0.033 | 0.16 ± 0.013 | 0.181 ± 0.0043 | 0.411 ± 0.0062 | 0.145 ± 0.015 |
| CN(C)CCN(Cc1ccccc1)c1ccccn1 [Tripelennamine hydrochloride] | 0.203 ± 0.0015 | 0.281 ± 0.0071 | 0.254 ± 0.0058 | 0.181 ± 0.0046 | 0.184 ± 0.003 | 0.133 ± 0.004 | 0.232 ± 0.055 | 0.329 ± 0.1 | 0.177 ± 0.0099 | 0.209 ± 0.027 | 0.406 ± 0.0074 | 0.307 ± 0.0053 |
| c1ccc2[nH]c(-c3cscn3)nc2c1 [Tiabendazole] | 0.222 ± 0.014 | 0.275 ± 0.0031 | 0.253 ± 0.011 | 0.203 ± 0.021 | 0.188 ± 0.0046 | 0.15 ± 0.011 | 0.278 ± 0.085 | 0.326 ± 0.1 | 0.186 ± 0.003 | 0.192 ± 0.023 | 0.408 ± 0.011 | 0.316 ± 0.015 |
| NS(=O)(=O)c1cc2c(cc1C(F)(F)F)NC(Cc1ccccc1)NS2(=O)=O (stereo unspecified) [Bendroflumethiazide] | 0.233 ± 0.0098 | 0.301 ± 0.0067 | 0.261 ± 0.0081 | 0.219 ± 0.015 | 0.162 ± 0.005 | 0.154 ± 0.0047 | 0.459 ± 0.046 | 0.451 ± 0.035 | 0.217 ± 0.017 | 0.268 ± 0.0034 | 0.403 ± 0.012 | 0.298 ± 0.016 |
| COC(=O)CCc1ccc(OCC(O)CNC(C)C)cc1 (stereo unspecified) [Esmolol hydrochloride] | 0.234 ± 0.014 | 0.295 ± 0.018 | 0.2542 ± 0.00042 | 0.218 ± 0.0079 | 0.195 ± 0.0068 | 0.129 ± 0.0016 | 0.242 ± 0.013 | 0.432 ± 0.022 | 0.195 ± 0.0058 | 0.227 ± 0.019 | 0.405 ± 0.015 | 0.388 ± 0.021 |
| CC(C[N+](C)(C)C)OC(N)=O (stereo unspecified) [Bethanechol chloride] | 0.24 ± 0.0039 | 0.283 ± 0.0042 | 0.28 ± 0.0036 | 0.195 ± 0.014 | 0.222 ± 0.021 | 0.139 ± 0.0046 | 0.373 ± 0.07 | 0.381 ± 0.028 | 0.2 ± 0.024 | 0.242 ± 0.025 | 0.438 ± 0.0061 | 0.349 ± 0.006 |
| Cc1cc2c(cc1S(N)(=O)=O)S(=O)(=O)CCC2 [Meticrane] | 0.252 ± 0.0068 | 0.292 ± 0.011 | 0.259 ± 0.012 | 0.234 ± 0.034 | 0.172 ± 0.013 | 0.142 ± 0.0066 | 0.389 ± 0.044 | 0.425 ± 0.049 | 0.186 ± 0.0019 | 0.281 ± 0.079 | 0.408 ± 0.0074 | 0.254 ± 0.17 |
| c1ccc2c(c1)CCCC2C1=NCCN1 (stereo unspecified) [Tetrahydrozoline hydrochloride] | 0.237 ± 0.0097 | 0.297 ± 0.012 | 0.247 ± 0.0046 | 0.184 ± 0.015 | 0.174 ± 0.0044 | 0.14 ± 0.0055 | 0.435 ± 0.062 | 0.437 ± 0.03 | 0.203 ± 0.018 | 0.226 ± 0.031 | 0.4131 ± 0.0035 | 0.343 ± 0.01 |
